From the supplement of paper PMC9694430
Where “and” joins values, the source holds several entries; their conditions need not be identical. Equal values may be shown once. Where a name gives a salt, the structure may show the parent alone.

Columns and labels:
Test in all cases: thermal shift delta Tm vs DMSO control; higher = stronger stabilization (binding)
Details in all cases: 12.5 µM; protein concentration 2 µM
LOC_OS01G01410-cb001 = tested on: LOC_OS01G01410-cb001
Method in brief: (§1)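 Purified, E. coli-expressed rice kinase domain constructs were tested by differential scanning fluorimetry in 96-well plates: 19.5 μl of 2 μM kinase in 100 mM potassium phosphate pH 7.5, 150 mM NaCl, 10% glycerol, 5 × SYPRO Orange, plus compound in DMSO. Fluorescence was read from 25°C to 95°C at 0.05°C/s. Melting temperatures came from Boltzmann fits, and the shift is the triplicate mean relative to protein with DMSO alone.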

LOC_OS01G02750-cb003 = tested on: LOC_OS01G02750-cb003
Method in brief: as §1

LOC_OS01G10900-cb004 = tested on: LOC_OS01G10900-cb004
Method in brief: as §1

LOC_OS01G13800-cb001 = tested on: LOC_OS01G13800-cb001
Method in brief: as §1

LOC_OS01G14860-cb001 = tested on: LOC_OS01G14860-cb001
Method in brief: as §1

LOC_OS01G21960-cb002 = tested on: LOC_OS01G21960-cb002
Method in brief: as §1

LOC_OS01G39600-cb002 = tested on: LOC_OS01G39600-cb002
Method in brief: as §1

LOC_OS01G48390-cb002 = tested on: LOC_OS01G48390-cb002
Method in brief: as §1

LOC_OS01G51400-cb002 = tested on: LOC_OS01G51400-cb002
Method in brief: as §1

LOC_OS01G52050-cb004 = tested on: T1, LOC_OS01G52050-cb004
T1 sequence (whole entry): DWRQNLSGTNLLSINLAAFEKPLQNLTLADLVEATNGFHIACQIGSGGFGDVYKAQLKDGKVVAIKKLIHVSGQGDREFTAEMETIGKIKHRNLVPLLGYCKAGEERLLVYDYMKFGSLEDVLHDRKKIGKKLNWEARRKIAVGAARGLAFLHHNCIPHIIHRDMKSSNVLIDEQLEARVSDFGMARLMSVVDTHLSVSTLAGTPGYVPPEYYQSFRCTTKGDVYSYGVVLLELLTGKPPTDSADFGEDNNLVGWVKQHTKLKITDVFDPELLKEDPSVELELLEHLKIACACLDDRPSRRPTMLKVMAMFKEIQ
Method in brief: as §1

| Compound | thermal shift delta Tm (LOC_OS01G01410-cb001) | thermal shift delta Tm (LOC_OS01G02750-cb003) | thermal shift delta Tm (LOC_OS01G10900-cb004) | thermal shift delta Tm (LOC_OS01G13800-cb001) | thermal shift delta Tm (LOC_OS01G14860-cb001) | thermal shift delta Tm (LOC_OS01G21960-cb002) | thermal shift delta Tm (LOC_OS01G39600-cb002) | thermal shift delta Tm (LOC_OS01G48390-cb002) | thermal shift delta Tm (LOC_OS01G51400-cb002) | thermal shift delta Tm (LOC_OS01G52050-cb004) |
| --- | --- | --- | --- | --- | --- | --- | --- | --- | --- | --- |
| COc1ccc(S(=O)(=O)N(CCO)c2ccccc2CN(C)C/C=C/c2ccc(Cl)cc2)cc1 [KN-93 Phosphate] | 0.65 °C | 0.92 °C | 0.7 °C | -0.08 °C | 0.51 °C | 0.96 °C | -0.38 °C | 0.66 °C | 0.28 °C | 0.47 °C |
| CC(=O)Nc1cccc(-n2c(=O)n(C3CC3)c(=O)c3c(Nc4ccc(I)cc4F)n(C)c(=O)c(C)c32)c1 | 0.31 °C | 1.28 °C | 0.15 °C | 0.06 °C | 0.12 °C | 0.5 °C | -0.55 °C | 0.45 °C | 0 °C | 0.63 °C |
| COc1ccc(/C=C/C(=O)C2(C(=O)/C=C/c3ccc(OC)c(OC)c3)CCCCC2)cc1OC | 0.52 °C | 0.5 °C | 1.18 °C | 0.16 °C | 0.18 °C | 0.55 °C | 0.02 °C | 0.51 °C | 0.07 °C | 0.63 °C |
| CN(C)C/C=C/C(=O)Nc1cc2c(Nc3ccc(F)c(Cl)c3)ncnc2cc1O[C@H]1CCOC1 [Afatinib (BIBW2992) Dimaleate] | 0.1 °C | 2.11 °C | 5.05 °C | 0.72 °C | 3.86 °C | 1.14 °C | 1.17 °C | 2.48 °C | 0.14 °C | 1.67 °C |
| O=C(Cc1ccc(-c2ccc(OCCN3CCOCC3)cc2)cn1)NCc1ccccc1 | 0.29 °C | -0.23 °C | -0.03 °C | -0.06 °C | 0.06 °C | 0.58 °C | -1.02 °C | 0.31 °C | 0.06 °C | -0.13 °C |
| CN1CC[C@H](c2c(O)cc(O)c3c(=O)cc(-c4ccccc4Cl)oc23)[C@H](O)C1 [Flavopiridol HCl] | 0.19 °C | 0.76 °C | 0.17 °C | 0.42 °C | 4.95 °C | 1.89 °C | 1.02 °C | 0.58 °C | 0.54 °C | 1.03 °C |
| CCc1cc(Nc2nccc(-c3c(-c4ccc(OC)c(C(=O)Nc5c(F)cccc5F)c4)nc4ccccn34)n2)c(OC)cc1N1CCC(N2CCN(S(C)(=O)=O)CC2)CC1 | 1.23 °C | -0.77 °C | 0.34 °C | 0.56 °C | 0.33 °C | 1.05 °C | 1.04 °C | 0.41 °C | 0.3 °C | 0.04 °C |
| O=C1c2c(O)cc(O)cc2OC(c2ccc(O)c(O)c2)C1O (stereo not given) [Taxifolin (Dihydroquercetin)] | 0.87 °C | 0.83 °C | 0.4 °C | 0.01 °C | 0.34 °C | 0.61 °C | 0.19 °C | 0.17 °C | 0.11 °C | 0.49 °C |
| Cc1c(C(=O)Nc2ccc(Oc3ccnc4[nH]cc(-c5ccccc5)c34)c(F)c2)c(=O)n(-c2ccc(F)cc2)n1C | 0.66 °C | 2.79 °C | 1.91 °C | 0.84 °C | 0.67 °C | 1.55 °C | 2.37 °C | 1.72 °C | 0.78 °C | 2.8 °C |
| Cc1cc(O)c(-c2ccc([C@@H](C)CN)cc2)c2c1[nH]c(=O)c1sccc12 [OTS514 hydrochloride] | 0.18 °C | 0.75 °C | 1.18 °C | 0.58 °C | 5.36 °C | 1.5 °C | 0.36 °C | 1.38 °C | -0.1 °C | 1.82 °C |
| O=C(Nc1nc2cccc(-c3ccc(CN4CCS(=O)(=O)CC4)cc3)n2n1)C1CC1 [Filgotinib (GLPG0634)] | 0.4 °C | 0.46 °C | 0.17 °C | 0.3 °C | 0.5 °C | 0.89 °C | -0.06 °C | 0.26 °C | 0.32 °C | 1.03 °C |
| C=CCc1ccc(O)c(-c2ccc(O)c(CC=C)c2)c1 [Honokiol] | 0.83 °C | 1.12 °C | 0.85 °C | 0.22 °C | 0.9 °C | 1.38 °C | 1.21 °C | 0.93 °C | 0.36 °C | 1.76 °C |
| O=C(Nc1cccnc1)c1cc(-c2ccnc(F)c2)ccc1OCc1ccccc1 | 2.5 °C | 0.28 °C | -0.53 °C | 0.66 °C | -0.01 °C | 0.38 °C | -0.21 °C | 0.88 °C | 0.01 °C | -0.04 °C |
| COc1ccc(-c2ccc3ncc4c(c3c2)n(-c2ccc(N3CCNCC3)c(C(F)(F)F)c2)c(=O)n4C)cn1 | 1.5 °C | 2.95 °C | 0.97 °C | 0.05 °C | 2.59 °C | 2.58 °C | 0.22 °C | 0.42 °C | -0.17 °C | 4.2 °C |
| O=C1NC(=O)[C@@H](c2cn3c4c(cccc24)CCC3)[C@@H]1c1c[nH]c2ccccc12 [Tivantinib (ARQ 197)] | 0.55 °C | 0.06 °C | 0.15 °C | 0.17 °C | 0.16 °C | 0.75 °C | 0.54 °C | 0.43 °C | 0.27 °C | 0.75 °C |
| Cc1cc(Nc2ncc(Cl)c(Nc3ccccc3S(=O)(=O)C(C)C)n2)c(OC(C)C)cc1C1CCNCC1 [Ceritinib (LDK378)] | 0.47 °C | 1.1 °C | 0.21 °C | -0.57 °C | 0.83 °C | 0.34 °C | 2.1 °C | 0.85 °C | 0.35 °C | 0.22 °C |
| O=C(NC1CCNCC1)c1n[nH]cc1NC(=O)c1c(Cl)cccc1Cl | 0.79 °C and -0.04 °C | 0.32 °C and 1.46 °C | 0.21 °C and 0.72 °C | -0.01 °C and 1.05 °C | 4.91 °C and 5.53 °C | 0.86 °C and 0.55 °C | -0.04 °C and 0.17 °C | 0.25 °C and 0.54 °C | -0.23 °C and 0.38 °C | -0.1 °C and 0.56 °C |
